In PubChem BioAssay AID977607 (Broad Institute, 2014):
Screen size: about 1,500 compounds; about 460 (31%) were called active. Inconclusive results (about 1%) are left out.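 The calls were made as follows: active = curve reaches 40% activation over neutral controls at an AC40 no higher than the top valid tested concentration; inconclusive = no clear call, values can overlap the other calls; inactive = signal moving opposite to the expected increase, and the rest.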 Not all results are given here. Potency and affinity values are given separately.

Assay: GLuc-reported insulin release enhancers, glucose-stimulated beta cells – cell-based, INS-1E, Gaussia luciferase, luminescence, cherry-pick, set 2, dose response (AID 977607);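 also: 0% = median of the plate neutral control wells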
Conditions: INS-1E GLuc insulin secretion reporter, 2-3 h, hits give high values; at 35 µM, 100% = signal doubled over neutral wells unless noted

Max activation, inactive:
Cc1cc(-c2ccc(Br)cc2)n2nc(C)cc2n1 -25.9% [at 0.005 µM, 100% = signal doubled over neutral wells]
c1ccc(-c2nc(NCC3CC3)nc3ccsc23)cc1 -19.8%
COc1cc2[nH]c(-c3ccc(C)cc3)cc(=O)c2cc1OC -18.5% [at 3.8 µM, 100% = signal doubled over neutral wells]
CC(=O)NN1C(=O)c2ccccc2NC1c1ccccc1O (centres undefined) -23.9% [at 0.42 µM, 100% = signal doubled over neutral wells]
O=C(Cn1nnc(-c2ccccc2)n1)N=Nc1c(O)[nH]c2ccccc12 32.5%
COc1ccc2nc3ccccc3nc2c1NC(=O)c1ccc(Cl)cc1 -10.8% [at 0.046 µM, 100% = signal doubled over neutral wells]
COc1cc(Cl)c(C)cc1NC(=O)c1ccccc1NC(=O)CN1CCN(C(C)=O)CC1 -25.4% [at 3.8 µM, 100% = signal doubled over neutral wells]
COc1cc2c(cc1OC)C(Nc1ccccc1)=NC(C)(C)C2 -20.4% [at 0.005 µM, 100% = signal doubled over neutral wells]
Cc1cc(Oc2cccnc2)ccc1NC(=O)Cc1cn(C)c2ccccc12 -32.7%
O=C(Nc1ccccc1C(=O)N/N=C/c1ccccc1)c1ccco1 -16.8% [at 0.0016 µM, 100% = signal doubled over neutral wells]
Cc1cc(C(=O)NC(C)CCC(C)C)c2ccccc2n1 (centres undefined) 29.7% [at 1.2 µM, 100% = signal doubled over neutral wells]
CCCCNC(=O)C1(C)CCN1C(=O)Cc1cccc2ccccc12 (centres undefined) 11.1% [at 0.015 µM, 100% = signal doubled over neutral wells]
CCNC(=O)C1(C)CCCN1Cc1cccc(C(F)(F)F)c1 (centres undefined) -24%
CCOc1ccc(C(=O)NCC(=O)Nc2cc(C)ccn2)cc1OCC -21.2% [at 11 µM, 100% = signal doubled over neutral wells]
Cn1c(=O)n(Cc2ccccc2Br)c2ccccc21 20.4% [at 0.0016 µM, 100% = signal doubled over neutral wells]
O=c1[nH]nc(-c2ccc(F)cc2)cc1Cc1cccs1 13.5% [at 3.8 µM, 100% = signal doubled over neutral wells]
Clc1ccc(-c2cc(CN3CCOCC3)no2)cc1 -22.2% [at 11 µM, 100% = signal doubled over neutral wells]
CCNc1nc(NCC)nc(N(C)/N=C/c2ccco2)n1 24.3% [at 11 µM, 100% = signal doubled over neutral wells]
COc1cc(C(C(=O)NC2CCCC2)N(Cc2ccco2)C(=O)c2snc(C(N)=O)c2N)cc(OC)c1OC (centres undefined) 22.3% [at 0.015 µM, 100% = signal doubled over neutral wells]
COc1ccc(C2C3CCCCC3(O)CCN2C(=O)c2cccs2)cc1 (centres undefined) -22.1% [at 0.046 µM, 100% = signal doubled over neutral wells]
CC1CCC(NCCNC(=O)c2ccco2)CC1 (centres undefined) -20.4%
Cc1cc(Br)c2c(c1)C1(OCCO1)C(=O)N2 -12%
CC(=O)c1cccc(NC2c3ncccc3C(=O)N2Cc2ccco2)c1 (centres undefined) 50.6% [at 11 µM, 100% = signal doubled over neutral wells]
O=C1c2cccnc2C(Nc2ccc(F)c(Cl)c2)N1Cc1cccs1 (centres undefined) -13.1% [at 0.135 µM, 100% = signal doubled over neutral wells]
C=CCN1C(=O)CSc2ccc(C(=O)OCC)cc21 -11.5% [at 3.8 µM, 100% = signal doubled over neutral wells]
CCCN(Cc1nnc(-c2ccccc2Cl)o1)C(=O)c1cc2ccccc2o1 -17% [at 11 µM, 100% = signal doubled over neutral wells]
Cc1cc(C)cc(N(C(=O)C(F)(F)F)C(C(=O)NC2CCCCC2)c2cccs2)c1 (centres undefined) 37.1% [at 0.42 µM, 100% = signal doubled over neutral wells]
Cc1ccc(S(=O)(=O)N2CCN(C(=O)COC(=O)c3ccc(O)cc3)CC2)c(C)c1 -39.9%
N#CC1=C(N)Oc2n[nH]c(-c3ccc(F)cc3)c2C1c1cccnc1 (centres undefined) 43%
COc1ccc(S(=O)(=O)N(C)CC(=O)Nc2ccc3c(c2)OCCO3)cc1OC 41.6% [at 0.0016 µM, 100% = signal doubled over neutral wells]
O=C(O)Cc1ccc(NS(=O)(=O)c2ccc3c(c2)OCCO3)cc1 -23.1% [at 0.0016 µM, 100% = signal doubled over neutral wells]
O=C(N=C1SC2CS(=O)(=O)CC2N1c1ccc(F)c(Cl)c1)C1CC1 (centres undefined) -16.2% [at 0.046 µM, 100% = signal doubled over neutral wells]
Cc1cc2nc(-c3ccccc3O)[nH]c2cc1C -13.8% [at 0.42 µM, 100% = signal doubled over neutral wells]
Cc1ccc(NC(=O)c2cc(-c3ccccc3O)n[nH]2)cc1C 17.3%
O=C(c1cc(-c2ccc(F)cc2)nc2ccccc12)N1CCN(C2CCS(=O)(=O)C2)CC1 (centres undefined) -24.6% [at 0.0016 µM, 100% = signal doubled over neutral wells]
CC(=O)c1cccc(N(CC(=O)NC2CCCCC2)C(=O)Cn2nnc(-c3ccccc3)n2)c1 -24.8% [at 0.0016 µM, 100% = signal doubled over neutral wells]
CCOc1nc(-c2ccccc2)c2cc(Br)ccc2n1 13.2%
COc1ccc(C(=O)Nc2nnc(-c3ccco3)s2)cc1 -13.7% [at 0.135 µM, 100% = signal doubled over neutral wells]
NC(=O)C1CCN(C(=O)CCNS(=O)(=O)c2ccccc2F)CC1 14.1% [at 1.2 µM, 100% = signal doubled over neutral wells]
CCn1cc(C(=O)O)c(=O)c2cc(F)c(N3CCN(C(=S)NC(=O)c4cccc(C)c4)CC3)cc21 -20.5%
CCOc1ccc(CCNC(=O)COC(=O)c2cccc(N(C)C)c2)cc1OCC -44%
CC(C)CC(=O)Nc1cccc(-c2nc3ncccc3o2)c1 -18.2% [at 0.0016 µM, 100% = signal doubled over neutral wells]
CN1CCN(c2ccc(NC(=O)c3ccc(Oc4ccccc4)cc3)cc2)CC1 -14.3% [at 0.015 µM, 100% = signal doubled over neutral wells]
COc1ccc(S(=O)(=O)N2CCCCC2)cc1NC(=O)C1CCCC1 -27.7% [at 0.135 µM, 100% = signal doubled over neutral wells]
O=C(NCc1ccccc1)c1cccnc1Sc1ccccc1 14.4% [at 3.8 µM, 100% = signal doubled over neutral wells]
CCOCCCn1c(SCc2ccccc2)nnc1-c1ccncc1 27.1% [at 1.2 µM, 100% = signal doubled over neutral wells]
CNc1nc(-c2ccccc2)cc(-c2ccccc2)n1 -32.2%
CC(C)Cc1nc2n[nH]c(N)c2c2c1COC(C)(C)C2 33.4%
CCCCOc1ccc(SCCCN2CCOCC2)cc1 -17.1% [at 11 µM, 100% = signal doubled over neutral wells]
CC(=O)Oc1ccccc1C(=O)OCCN=C1NS(=O)(=O)c2ccccc21 -19.1% [at 0.046 µM, 100% = signal doubled over neutral wells]
CCOC(=O)c1cc(-c2ccc(Cl)s2)nc2c1c(C)nn2C 61.3%
N#Cc1cccnc1Nc1cccc(Cl)c1 31.6%
CCNC(=O)C1(C)CCCN1C(=O)c1cc(OC)c(OC)c(OC)c1 (centres undefined) -19.1% [at 0.135 µM, 100% = signal doubled over neutral wells]
CC(=O)Nc1ccc(Nc2nc(-c3c(C)nc4ccccn34)cs2)cc1 -20% [at 11 µM, 100% = signal doubled over neutral wells]
O=C(Nc1cccc(Cl)c1)Nc1nc(-c2ccc(Cl)cc2)cs1 -37.7% [at 11 µM, 100% = signal doubled over neutral wells]
Cc1ccc(-c2cc(C(=O)Nc3nn[nH]n3)c3ccccc3n2)c(C)c1 -12.2% [at 1.2 µM, 100% = signal doubled over neutral wells]
Cc1ccc2c(c1)C=CC(C#N)N2C(=O)c1ccccc1 (centres undefined) 36.1%
O=C(COc1nncc2ccccc12)NCC(F)(F)F 25.7%
Cc1ccc(C(OCC(O)CNCc2ccc(F)cc2)c2ccccc2)cc1 (centres undefined) 97.1%
